Source: PubChem
Shown are actives, neighbours in structure and some others; about 7.5% of the full set was active somewhere.
ELG1 genotox – genotoxicity induction in ELG1-luciferase HEK293T cells; Potency, µM (top dose mostly 46 µM), without a hit: at the top dose activity change, positive = activation, usual class: activators; AID 504466; HEK293T ELG1-luciferase reporter, luminescence, 16 h; 330,000 compounds, 1.3% hits; note: % of control where 0% means no effect; nearly all actives have a fitted effect of over 60% in size
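Cells (2,000/well) expressing the ELG1-luciferase fusion are dosed by pin tool and kept 16 hr at 37 °C, 5% CO2. Signal comes from ONE-Glo luciferase reagent after 30 min at room temperature.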
Luc counter – Kinase-Glo luciferase inhibition (counter-screen); Q27757; Kinase-Glo luciferase, ATP luminescence, 8 min; Potency, µM (doses to about 38.3 µM), for inactives: at the top dose activity change, negative = inhibition, hits mostly inhibitors; 200,000 compounds, 0.28% hits; note: % is set by controls: 0 for no effect and ±100 for the full control effect; nearly all actives have a fitted effect of over 60% in size
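Recombinant Kinase-Glo luciferase, 10 uM ATP (linear range), luciferin; imidazole pH 7.2 / KCl / MgCl2 / Tween / BSA buffer; 8 min RT; luminescence.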
SMN2 splice up – increases expression of the SMN2 splice variant; 210,000 compounds, 2.8% hits; Potency, µM (series often up to 46.1 µM), without a hit: at the highest dose activity change, positive = activation, most hits filed as activators; HEK293 SMN2-luciferase splicing reporter, luminescence, 30-36 h; AID 1458; note: % of control where 0% means no effect; nearly all actives have a fitted effect of over 55% in size
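qHTS luciferase splicing reporter: luminescence rises when SMN2 exon 7 is included in transfected HEK293 cells. Compound exposure lasted 30-36 h at 37C, with 4.5 mM final sodium butyrate as control, followed by a ONE-Glo read.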
Rab9 promoter act – activators of Rab9 promoter | Huh7 Rab9 promoter-luciferase reporter, luminescence, 24 h | Potency, µM (series often up to 9.22 µM), inactives show at the top dose activation, negative = inhibition, actives largely listed as activators | 320,000 compounds, 2.8% hits; note: % of control where 0% means no effect; nearly all actives have a fitted effect of over 60% in size
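Promoter activation is measured as luciferase luminescence in Huh7 cells stably transfected with a Rab9 promoter–luciferase construct, following 24 h compound exposure at 37 °C and 10 min reagent incubation at ambient temperature.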
FLuc modulator – counter-screen for miR-21 project: firefly luciferase inhibitors or activators; purified FLuc, Km substrates, luminescence inhibition; Potency, µM (series often up to 57.5 µM), without a hit: top-dose activity change, negative = inhibition, most hits filed as inhibitors; 360,000 compounds, 6.9% hits;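 note: plate controls were vehicle for no effect and reference inhibitor for full effect; nearly all actives have a fitted effect of over 55% in size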
Target sequence (P08659 whole entry, looked up): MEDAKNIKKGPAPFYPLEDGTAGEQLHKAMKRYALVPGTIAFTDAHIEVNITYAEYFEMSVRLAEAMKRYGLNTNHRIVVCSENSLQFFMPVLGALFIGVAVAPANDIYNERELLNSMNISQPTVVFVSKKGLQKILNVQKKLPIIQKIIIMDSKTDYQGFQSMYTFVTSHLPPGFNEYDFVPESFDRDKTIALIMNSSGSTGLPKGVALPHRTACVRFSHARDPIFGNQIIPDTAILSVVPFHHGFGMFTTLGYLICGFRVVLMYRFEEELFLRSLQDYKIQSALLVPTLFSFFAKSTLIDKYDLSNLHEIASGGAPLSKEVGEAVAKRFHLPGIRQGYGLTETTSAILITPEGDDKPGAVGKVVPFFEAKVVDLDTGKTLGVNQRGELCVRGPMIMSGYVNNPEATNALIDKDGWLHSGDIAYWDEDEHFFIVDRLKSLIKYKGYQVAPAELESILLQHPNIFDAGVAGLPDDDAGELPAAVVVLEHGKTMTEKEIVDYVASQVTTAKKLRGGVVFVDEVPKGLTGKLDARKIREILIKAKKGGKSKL
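Purified P. pyralis luciferase (10nM final) with 10uM D-luciferin and 10uM ATP (Km levels) in 50mM Tris acetate pH 7.5, 10mM Mg acetate, 0.01% Tween-20, 0.05% BSA; qHTS 6-point titration, ~60 µM downward; luminescence read.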
NPC1 promoter act – NPC1 promoter activation. AID 485313. Huh7 NPC1 promoter luciferase reporter, 24 h. 320,000 compounds, 2.4% hits. Potency, µM (series often up to 9.22 µM), inactives show at the top dose activation, hits mostly activators; note: % of control where 0% means no effect; nearly all actives have a fitted effect of over 60% in size
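Luciferase expression driven by the NPC1 promoter was measured in stably transfected Huh7 cells after a 24 h compound incubation, using a luciferase reagent and a luminescence read.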
Starred values were filed as active, the others as inactive; ? = inconclusive; . = no result given; [ ] = dose if it differs, or a comment. Calls come from the whole dose curve; as a rule, active = well fitted curve in the direction sought with a large enough effect; inconclusive = small, poorly fitted or top-dose-only effect, or another doubt; inactive = no such curve, though single readings can be large; an effect the other way counts as inactive or inconclusive. Potency is the fitted concentration of half-maximal effect.

SMILES | ELG1 genotox | Luc counter | SMN2 splice up | Rab9 promoter act | FLuc modulator | NPC1 promoter act
COc1ccc(C(=O)CC(=O)c2ccccc2O)cc1OC | ? | -1% | ? | -4%[1.84 µM] | ? | 11%
Cc1ccc(C(=O)N/N=C\c2ccc[nH]2)cn1 | 16% | -2% | -21% | 1% | ? | 1%
CC(C)CCNC(=O)/C=C/c1ccc(Br)cc1 | 4% | -1% | -6% | 5% | 13µM* | 0%
O=C(CSc1nc2ccccc2s1)c1cc2ccccc2o1 | . | -1% | 0% | . | 17µM* | .
N/C(=N/OC(=O)c1ccccc1Cl)c1nonc1N | ? | ? | 5% | ? | 8.5µM* | 20%
COc1ccc(-c2cc(C(=O)Nc3c(C)nn(Cc4ccc(C)cc4)c3C)no2)cc1OC | . | . | -17% | . | 5% | .
CC(=O)Nc1ccc(OCc2ccc3c(c2)OCO3)cc1 | ? | . | . | 1.6µM* | 17µM* | 0.63µM*
COc1cccc(CNC(=O)c2ccc(C3SCCS3)cc2)c1 | 17% | . | . | 6% | 17µM* | 4%
COC(=O)c1ccc(C(NC(=O)OCc2ccccc2)/C(=C/[C@@H](C)C(=O)NCc2nc3ccccc3n2C)c2cccnc2)cc1 (stereo partly drawn) | . | -3% | 0% | . | . | .
COc1ccc(CCNC(=O)c2ccc3c(c2)nc2n3CCOC2)cc1OC | . | . | . | . | 2% | .
COc1ccc2cnn(-c3ccc(C)cc3)c(=O)c2c1OC | 15µM* | -3% | 27% | ? | 24µM* | ?
Cc1ccc(Cl)cc1NC(=O)N1CCc2cc(S(=O)(=O)N3CCC(C)CC3)ccc21 | . | . | -4% | . | 0% | .
Cc1ccc(-c2noc(-c3nnn(CC(=O)Nc4ccc(C)c(Cl)c4)c3N)n2)cc1 | . | . | . | . | -11% | .
CC(=O)c1ccc(N2CCN(S(=O)(=O)c3ccc(-c4coc(C)n4)cc3)CC2)cc1 | . | . | . | . | -1% | .
Cc1ccc2nc(C)cc(N/N=C/c3cccnc3)c2c1 | 2% | -2% | . | -4% | 0% | 0%
COc1cccc(-c2cc(C(=O)Nc3ccc4c(c3)OCCO4)c3ccccc3n2)c1 | 0% | 2% | -7% | -2% | ? | -3%
CC1C(=O)NN=C1C(=O)N/N=C\C(Br)=C\c1ccccc1 (stereo not drawn) | ? | -25% | 22µM* | 2.2µM* | 1.5µM* | 2.5µM*
COc1ccc(-n2c(C)cc(C(=O)CN3C(=O)c4ccccc4C3=O)c2C)cc1 | 2% | 3% | 10% | 24% | 15µM* | 14%
CC(C)(C)OC(=O)N/N=C\c1ccc[nH]1 | 7% | -1% | 27% | ? | 19µM* | -5%
CCN(CC)CCCNC(=O)c1ccc2c3n(nc2c1)-c1ccc(Cl)cc1CO3 | ? | . | . | 0.89µM* | ? | ?
COc1ccc(NC(=O)c2ccccc2[N+](=O)[O-])cc1 | 7% | 2% | 20% | 18% | -10% | 13%
CC(Oc1ccccc1)C(=O)Nc1c(C(=O)Nc2cccc(F)c2)oc2ccccc12 (stereo not drawn) | . | . | 5% | . | -1% | .
CCc1ccc(NC(=O)c2cc(C(C)C)on2)cc1 | ? | -17% | 1.4µM* | 0.63µM* | 1.9µM* | 0.89µM*
CCOc1ccc(CNc2cc(C)nc3nc(-c4cccc(C)c4)nn23)cc1OC | . | . | . | . | 5.4µM* | .
COc1cccc(-c2cc(C(=O)Nc3nc4ccccc4s3)c3ccccc3n2)c1 | -4% | -4% | -37% | -4% | 17µM* | -3%
SMILES | ELG1 genotox | Luc counter | SMN2 splice up | Rab9 promoter act | FLuc modulator | NPC1 promoter act
NC(N)=Nc1nc2cc([N+](=O)[O-])ccc2o1 | 10% | -3% | . | 9% | ? | -1%
Cc1ccc(/C=N/NC(=O)NC2CCCCC2)o1 | 8% | 2% | -6% | 20% | -20% | 8%
CN(C)c1ccc(Nc2ccc([N+](=O)[O-])cn2)cc1 | ? | . | . | ? | ? | 3.5µM*
Cc1cc(C)nc(NC(=O)c2cc(-c3ccc(C)s3)nc3ccccc23)c1 | -13% | -6% | -26% | -4% | ? | -4%
COc1ccc(-c2cc3nc4n(c(=O)c3s2)CCCCC4)cc1 | 2.6µM* | . | . | 0.71µM* | 1.3µM* | 0.63µM*
COC(=O)[C@@]1(Cc2ccc(OC)cc2)[C@H]2c3cc(C(=O)N(C)C)n(CCN4CNCC4=O)c3C[C@H]2CN1C(=O)c1ccccc1 | . | -2% | -6% | . | . | .
